Screen size: about 290,000 compounds; about 27,000 (9.3%) were called active. The entries come from a sample that favours actives as a whole. Unmarked numbers belong to inactive results. No stated cut-off is given here; in the data, active means inhibition mostly above about 28% (no sharp cut-off); inactive means mostly below about 43%.
Experiment: A qHTS for Small Molecule Inhibitors of Shiga Toxin; further: 0% is about no effect
Settings: Vero cells, Shiga toxin protein synthesis inhibition reporter; at 38.7 µM, stronger effect = higher value

Row | SMILES | inhibition
1 | O=C(CCN1c2ccccc2Sc2ccccc21)Nc1ccccc1 | -1.29%
2 | Cc1ccc(C(=O)Oc2ccc(C(=S)N3CCOCC3)cc2)cc1 | 3.46%
3 | Cn1cccc1C(=O)N1CCc2ccccc2C1 | 36.9%
4 | CN(C(=O)CC1C(=O)NCCN1Cc1ccc2ccccc2c1)C1CCOCC1 (stereo not drawn) | -0.828%
5 | COc1cc(/C=C(\C#N)c2nc3c(s2)CC(C)CC3)ccc1O (stereo not drawn) | 62.8% (active)
6 | CCOC(=O)c1c(C)[nH]c(C)c1S(=O)(=O)NCCCc1ccco1 | -3.37%
7 | NC(=O)C1CC(=O)N(c2ccc(OCC(=O)NCc3ccccc3)cc2)C1 (stereo not drawn) | -19.2%
8 | COc1ccccc1CC(=O)Nc1ccc(S(=O)(=O)N2CCCC2)cc1 | -2.78%
9 | Oc1ccccc1CN1CCN(C(c2ccccc2)c2ccccc2)CC1 | -6.21%
10 | Cc1ccc(SCC(=O)NNC(=O)c2ccc(S(C)(=O)=O)cc2)cc1 | -6.84%
11 | O=C(Nc1ccc(S(=O)(=O)Nc2ccccn2)cc1)c1ccccc1 | -16.3%
12 | CC(=O)C(C)n1cnc2scc(-c3ccc(C)cc3)c2c1=O (stereo not drawn) | -5.64%
13 | CCC(C)N(C)C1CCN(C(=S)Nc2ccc(OC)cc2)CC1 (stereo not drawn) | -9.08%
14 | O=C(O)c1ccc(N=NN2CCOCC2)cc1 | 38.4% (active)
15 | COc1cccc(C(=O)OCc2cc(=O)oc3c(C)c(C)ccc23)c1OC | 4.14%
16 | O=C(/C=C/c1ccc(Cl)c([N+](=O)[O-])c1)c1ccc(O)cc1 | 10.6%
17 | CCOc1ccc(NC(=O)c2cccc3c2C(=O)N(CC2CCCO2)C3)cc1 (stereo not drawn) | 11.4%
18 | CCN(CC)CCN(C(=O)c1ccc(N2C(=O)CCC2=O)cc1)c1nc2cc3c(cc2s1)OCO3 | 29.6%
19 | Cc1cc2nc(SCCN3CCOCC3)[nH]c2cc1C | 59.3% (active)
20 | Cc1nn(C(C)C(=O)NCCC2=CCCCC2)c(=O)c2nn(-c3ccccc3)c(C)c12 (stereo not drawn) | 18.5%
21 | O=C(Nc1cccc2cccnc12)c1cccc(Cl)c1 | 87.7% (active)
22 | Clc1ccc(N/N=C/c2cccs2)nn1 | 122% (active)
23 | O=C(CCC(=O)c1cccs1)NC1CCCCCC1 | 29.7%
24 | Cc1cccc(NC(=O)c2cccnc2Cl)n1 | 21.6%
25 | Cc1nnc(NCCO)c2ccccc12 | 10.4%
26 | O=C(O)CS/C(=C\c1ccc(F)cc1)c1nc2ccccc2s1 | 121% (active)
27 | CC(C)(C)c1ccc(CN2C(=O)c3ccccc3S2(=O)=O)cc1 | 32.5%
28 | Fc1cc(F)c2nc(Nc3nc4c(F)cccc4s3)sc2c1 | 28.3%
